Data taken from PubChem BioAssay AID686979 (National Center for Advancing Translational Sciences (NCATS), 2013).
Out of some 420,000 compounds screened, about 50,000 (12%) were called active. Not shown: some 26% with an inconclusive outcome. What follows is part of a selection rich in actives, with near analogues and random picks from the rest. Values without a mark were called inactive. Calls come from the whole dose curve; as a rule, active = well fitted inhibition curve with a large enough effect; inconclusive = small, poorly fitted or top-dose-only effect; inactive = flat fitted curve, though single readings scatter.

Test: qHTS for Inhibitors of human tyrosyl-DNA phosphodiesterase 1 (TDP1): qHTS in cells in presence of CPT; note: nearly all actives have a fitted effect of over 55% in size
Details: chicken DT40 Tdp1-/-;hTDP1 cells + 20 nM CPT, ATP luminescence, 48 h; series mostly up to 46.2 µM; activity change, negative = growth inhibition: at the top concentration
Outline: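 Chicken DT40 Tdp1-/- cells stably complemented with human TDP1 were seeded at 400 cells/well in medium containing 20 nM camptothecin, exposed to pin-transferred compounds, and grown at 37 °C for at least 48 hr. Viability was read as ATP luminescence.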
% is set by controls: 0 for no effect and ±100 for the full control effect; potency is the fitted concentration of half-maximal effect.

With `COC(=O)Cn1nc(-c2ccccc2)c2cc(Cl)ccc21` as the molecule, how does the “activity change, negative = growth inhibition” value read?
Its value is -2.26%.

For `Nc1nonc1-n1nnc(C(=O)N/N=C/C2CCCCC2)c1-c1ccccc1`, which Potency is on record?
Its Potency is “inactive”.

For `COc1cccc(CNC(=O)CCC(=O)N2CC3CCCN3c3ccccc32)c1` (stereo not drawn), which Potency is on record?
The Potency was 14.6 µM (active).

With `CC(C)N(C(=O)Cn1cc(SCC(=O)N2CCCC2)c2ccccc21)C(C)C` as the molecule, how does the “activity change, negative = growth inhibition” value read?
The value was 10.2%.

Which “activity change, negative = growth inhibition” value does the source give for `CCCCN(C(=O)c1ccc(S(=O)(=O)N2CCOCC2)cc1)C1CCS(=O)(=O)C1` (stereo not drawn) here?
The value was 1.37%.

Which “activity change, negative = growth inhibition” value does the source give for `COc1cccc(Nc2ncccc2C(=O)O)c1` here?
The value was -0.267%.

Which “activity change, negative = growth inhibition” value does the source give for `Fc1cccc(Cc2noc(CN3CCN(c4cnccn4)CC3)n2)c1` here?
The value was 1.52%.

With `Cc1c(Cl)cccc1NC(=O)C1CCCN(c2ncnc3onc(C)c23)C1` (stereo not drawn) as the molecule, how does the Potency read?
The Potency was 8.2 µM (active).

With `CCCCCC(=O)N1C[C@H](O)[C@@H](n2cc(COC(=O)c3ccccc3)nn2)C[C@@H]1c1ccc(C)cc1` as the molecule, how does the Potency read?
Its Potency is 0.82 µM (active).

With `NS(=O)(=O)c1cc(C(=O)OCC(=O)NNC(=O)c2ccccc2)ccc1Cl` as the molecule, how does the “activity change, negative = growth inhibition” value read?
The value was 4.84%.

For `COc1ccc(C(=O)Nc2ccc(-n3nncc3-c3ccccc3)cc2)cc1OC`, which Potency is on record?
The Potency was 3.66 µM (active).

For `CCn1c(CC(=O)Nc2ccccc2)nnc1SCC(=O)N1CCOCC1`, which “activity change, negative = growth inhibition” value is on record?
The value was 7.88%.

With `C=CCn1c(SCC(=O)NC(=O)Cc2ccccc2)nc2ccccc2c1=O` as the molecule, how does the “activity change, negative = growth inhibition” value read?
The value was 0.809%.

Which “activity change, negative = growth inhibition” value does the source give for `COc1ccccc1C(=O)NCc1nnc(SC(C)C(=O)Nc2nccs2)n1C` (stereo not drawn) here?
Its value is -3.89%.

For `Cc1ccc(NC(=O)N2CCSc3ccccc32)cc1`, which “activity change, negative = growth inhibition” value is on record?
The value was -18.4%.

With `Cc1ccccc1OCC(=O)Nc1c(C(=O)Nc2ccccc2F)oc2ccccc12` as the molecule, how does the “activity change, negative = growth inhibition” value read?
The value was -21.4%.

With `CCc1nc2c(OCCOc3ccccc3)cccn2c1N(C)C(=O)c1cccs1` as the molecule, how does the Potency read?
Its Potency is 25.9 µM (active).

With `O=C(CC1SC(N2CCOCC2)=NC1=O)Nc1ccccc1F` (stereo not drawn) as the molecule, how does the Potency read?
Its Potency is “inactive”.

For `COc1ccc(CNC(=O)c2ccc3oc(C(C)C)nc3c2)cc1`, which “activity change, negative = growth inhibition” value is on record?
Its value is -27%.

For `Cc1cc(NC(=O)COc2ccc([N+](=O)[O-])cc2)no1`, which “activity change, negative = growth inhibition” value is on record?
Its value is 1%.

With `CCc1nc2ccc(C(=O)N3CCC(O)(Cc4ccccc4)CC3)cn2c1N(C)C(=O)Cc1ccccc1` as the molecule, how does the “activity change, negative = growth inhibition” value read?
Its value is -29.7%.

Which Potency does the source give for `O=C(NCCC1CCCCN1S(=O)(=O)c1ccc(Cl)cc1)C(=O)NCc1ccco1` (stereo not drawn) here?
The Potency was 16.4 µM (active).

For `Nc1ccccc1Sc1cc(Cl)nnc1Cl`, which “activity change, negative = growth inhibition” value is on record?
Its value is 0.995%.

For `COc1ccc2[nH]c(=O)c(-c3noc(-c4ccc(F)cc4)n3)cc2c1`, which “activity change, negative = growth inhibition” value is on record?
Its value is -1.15%.

With `CCOc1c(Br)cc(/C=C2\C(=O)N(CCC#N)N=C2C)cc1OC` as the molecule, how does the Potency read?
The Potency was 20.6 µM (active).

With `Cc1cc(-c2ccnc(-n3ncc(C(=O)NCCc4ccncc4)c3C)n2)c(C)s1` as the molecule, how does the activity change, negative = growth inhibition read?
Its activity change, negative = growth inhibition is -1.95% [at 9.04 µM].

Which “activity change, negative = growth inhibition” value does the source give for `CCN1C(=NCCc2cccnc2)N[C@@H](c2ccccc2)[C@H](C(=O)OC)[C@H]1C` here?
Its value is -27.5%.

With `CCOc1ccc(-c2n[nH]c3c2C(c2ccccc2OC)N(c2ccc(Br)cc2)C3=O)cc1` (stereo not drawn) as the molecule, how does the Potency read?
Its Potency is 16.4 µM (active).

Which “activity change, negative = growth inhibition” value does the source give for `Cc1ccc(NS(=O)(=O)c2c(C)[nH]c(C)c2C(=O)N2CCCCC2)c(C)c1` here?
Its value is -27%.

With `Cc1cc(C)c(NC(=O)CN2C(=O)NC(Cc3ccccc3)C2=O)c(C)c1` (stereo not drawn) as the molecule, how does the “activity change, negative = growth inhibition” value read?
Its value is -14.1%.

Which “activity change, negative = growth inhibition” value does the source give for `COc1ccccc1C(=O)Nc1cccc(C(=O)N2CCOCC2)c1` here?
Its value is 9.81%.

Which Potency does the source give for `COc1ccc(OC)c(-n2cc3c(=O)n(C)c(=O)n(C)c3c2)c1` here?
Its Potency is 16.4 µM (active).

For `CC(=O)C1=C(O)C(=O)N(c2ccc(Br)cc2)C1c1ccc([N+](=O)[O-])cc1` (stereo not drawn), which “activity change, negative = growth inhibition” value is on record?
The value was 23.1%.

Which “activity change, negative = growth inhibition” value does the source give for `CC(CCn1cccn1)NC(=O)CCc1nnc(CCc2ccccc2)o1` (stereo not drawn) here?
Its value is 15.6%.

With `Cc1cc(-c2nnc(SCC(=O)Nc3ccc(F)cc3)n2N)n[nH]1` as the molecule, how does the “activity change, negative = growth inhibition” value read?
Its value is -11.5%.

With `Cc1ccc2nc(N3C(=O)C(O)=C(C(=O)c4ccco4)C3c3cccc(O)c3)sc2c1` (stereo not drawn) as the molecule, how does the Potency read?
The Potency was “inactive”.

Which “activity change, negative = growth inhibition” value does the source give for `O=C(CSc1nnc(Cc2ccccc2)n1-c1ccccc1)N1CCOCC1` here?
Its value is 5.04%.

Which Potency does the source give for `Nc1nc(SCC(=O)Nc2cc(C(F)(F)F)ccc2Cl)[nH]c(=O)c1NC(=O)c1ccco1` here?
Its Potency is “inactive”.

With `CN1C(=O)[C@H]2[C@@H](C3CC3)N3C(=O)CN(Cc4ccccc4)C(=O)[C@@]3(C)[C@H]2C1=O` as the molecule, how does the “activity change, negative = growth inhibition” value read?
The value was 28.2%.

For `Cc1ccc(N2CC(NC(=O)Cc3cccs3)CC2=O)cc1` (stereo not drawn), which “activity change, negative = growth inhibition” value is on record?
The value was -2.46%.

For `COc1cc(NC(=O)c2ccccc2)c(OC)cc1NC(=O)Cc1ccccc1`, which “activity change, negative = growth inhibition” value is on record?
Its value is -29.7%.

Which “activity change, negative = growth inhibition” value does the source give for `N#Cc1nc(COc2ccc(Cl)cc2)oc1N1CCCC1` here?
Its value is -22%.

For `Cc1ccc2oc(C(=O)Nc3ccc(S(=O)(=O)N4CCCCCC4)cc3)cc(=O)c2c1`, which “activity change, negative = growth inhibition” value is on record?
The value was -24.2%.

Which Potency does the source give for `Cc1cc(C)c(S(=O)(=O)NN=C2c3ccccc3[C@H]3Cc4csc[n+]4[C@@H]23)c(C)c1` here?
The Potency was 29.1 µM (active).

Which “activity change, negative = growth inhibition” value does the source give for `CCC(=O)c1c[nH]c(C(=O)NCC2CCCO2)c1` (stereo not drawn) here?
The value was -0.0051%.

Which “activity change, negative = growth inhibition” value does the source give for `Cc1ccnc(NC(=O)c2ccoc2C)c1` here?
Its value is -5.15%.

Which “activity change, negative = growth inhibition” value does the source give for `CCOC(=O)c1c(NC(=O)CSc2nccc(=O)[nH]2)sc(C)c1C` here?
The value was -10.7%.

For `Cc1c(NC(=O)CCCOc2ccccc2)cccc1[N+](=O)[O-]`, which “activity change, negative = growth inhibition” value is on record?
The value was -6%.

For `C=CCn1nc(-c2ccccc2)c2c(C)onc2c1=O`, which “activity change, negative = growth inhibition” value is on record?
The value was 8.61%.

Which “activity change, negative = growth inhibition” value does the source give for `CCOC(=O)c1nnn(-c2nonc2-n2cccc2)c1CN1CCOCC1` here?
Its value is -16.2%.

For `COc1ccc(CCNC(=O)CCCn2c(=O)c3ccccc3n(Cc3ccc(C)cc3)c2=O)cc1OC`, which Potency is on record?
Its Potency is 23.1 µM (active).

Which “activity change, negative = growth inhibition” value does the source give for `CCC(CC)c1nn2cc(-c3ccccc3)nc2s1` here?
The value was -21.2%.

For `CNc1cnc(-c2cc(OC)c(OC)c(OC)c2)cn1`, which “activity change, negative = growth inhibition” value is on record?
Its value is 8.84%.

For `Cc1cc(C(=O)COc2ccc(Br)cc2F)c(C)n1C1CC1`, which Potency is on record?
The Potency was 7.31 µM (active).

With `COc1ccc(C2/C(=C(/O)c3ccc(OC(C)C)cc3)C(=O)C(=O)N2CCCN2CCOCC2)cc1` (stereo not drawn) as the molecule, how does the “activity change, negative = growth inhibition” value read?
The value was -2.53%.

With `COCCN1C=C2C(=O)C(C)(OC(=O)C3CCCC3)C(=O)C=C2C=C1c1ccsc1` (stereo not drawn) as the molecule, how does the Potency read?
Its Potency is “inactive”.

With `COc1cc(OC)nc(NC(=O)CCl)n1` as the molecule, how does the Potency read?
Its Potency is 14.6 µM (active).

Which “activity change, negative = growth inhibition” value does the source give for `Cc1cccc(N(C(=O)c2csnn2)C(C(=O)NCc2ccccc2)c2ccncc2)c1` (stereo not drawn) here?
Its value is -22%.

With `COCC(C)OC(=O)c1c(N)n(CCCN2CCOCC2)c2nc3ccccc3nc12` (stereo not drawn) as the molecule, how does the “activity change, negative = growth inhibition” value read?
Its value is 2.35%.

With `Cc1cc(C)cc(N)c1` as the molecule, how does the “activity change, negative = growth inhibition” value read?
The value was -11.1%.

Which “activity change, negative = growth inhibition” value does the source give for `OC(COc1ccc2ccccc2c1)Cn1cncn1` (stereo not drawn) here?
The value was 4.84%.

With `CN(C(=O)COc1ccccc1)c1nnc(-c2ccncc2)s1` as the molecule, how does the “activity change, negative = growth inhibition” value read?
The value was -6.56%.

With `CCCCNC(=O)c1c[nH]c2ccc(S(=O)(=O)Nc3ccc(OCC)cc3)cc2c1=O` as the molecule, how does the “activity change, negative = growth inhibition” value read?
Its value is -22.1%.
